“And” between values parts separate entries of the source, which are not always exact repeats. Equal values may be shown once. Among all 5,500 compounds or so, about 2,000 (36%) were called active. About 18% were inconclusive and are not listed. Cut-off read from the data, not from the text of the source: active = normalized growth mostly below about 0.91 (no sharp cut-off); inconclusive = no clear call, values can overlap the other calls; inactive = mostly above about 0.92. Some of the results follow.
Test: chemical genetic growth profiling, strain panel (AID 1159580);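 note: tested at 20 µM; growth read once vehicle control cultures reached saturation at 30 °C; 1 = growth at the plate median or of vehicle wells; lower values mean less growth of the strain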
Conditions: growth OD

Measured: normalized growth

C[N+](C)(C)CCOC(N)=O
inactive: S. cerevisiae deletion strains, locus YKL068W, active compounds read low 0.981 | S. cerevisiae deletion strains, locus YKL085W, strain MDH1 (second series), active compounds read low 0.969 | S. cerevisiae deletion strains, locus YKL085W, strain MDH1, active compounds read low 0.969 | S. cerevisiae deletion strains, locus YKL160W, strain elf1, active compounds read low 1.02 | S. cerevisiae deletion strains, locus YKL190W, strain CNB1, active compounds read low 1 | S. cerevisiae deletion strains, locus YKR001C, strain vps1, active compounds read low 0.991 | S. cerevisiae deletion strains, locus YKR026C, strain gcn3, active compounds read low 0.988 | S. cerevisiae deletion strains, locus YKR091W, strain srl3, active compounds read low 1 | S. cerevisiae deletion strains, locus YLL001W, strain dnm1, active compounds read low 0.998 | S. cerevisiae deletion strains, locus YLL026W, active compounds read low 1 | S. cerevisiae deletion strains, locus YLL041C, strain sdh2, active compounds read low 1.01 | S. cerevisiae deletion strains, locus YLR027C, strain aat2, active compounds read low 1.01 | S. cerevisiae deletion strains, locus YLR039C, strain RIC1, active compounds read low 0.993 | S. cerevisiae deletion strains, locus YLR058C, strain SHM2, active compounds read low 1 | S. cerevisiae deletion strains, locus YLR102C, strain apc9, active compounds read low 0.986 | S. cerevisiae deletion strains, locus YLR113W, strain HOG1, active compounds read low 0.959 | S. cerevisiae deletion strains, locus YLR221C, strain rsa3, active compounds read low 1.01 | S. cerevisiae deletion strains, locus YLR258W, strain gsy2, active compounds read low 1.02 | S. cerevisiae deletion strains, locus YLR262C, strain YPT6 (second series), active compounds read low 1.02 | S. cerevisiae deletion strains, locus YLR262C, strain YPT6, active compounds read low 0.991 | S. cerevisiae deletion strains, locus YLR268W, strain sec22, active compounds read low 0.978 | S. cerevisiae deletion strains, locus YLR320W, strain mms22, active compounds read low 1.03 | S. cerevisiae deletion strains, locus YLR330W, strain CHS5, active compounds read low 1 | S. cerevisiae deletion strains, locus YLR342W, strain FKS1 (second series), active compounds read low 1.12 | S. cerevisiae deletion strains, locus YLR342W, strain FKS1, active compounds read low 1.01 | S. cerevisiae deletion strains, locus YLR357W, strain rsc2, active compounds read low 1 | S. cerevisiae deletion strains, locus YLR370C, strain arc18, active compounds read low 1.01 | S. cerevisiae deletion strains, locus YLR371W, strain rom2, active compounds read low 0.97 | S. cerevisiae deletion strains, locus YLR384C, strain iki3, active compounds read low 1.04 | S. cerevisiae deletion strains, locus YLR418C, strain cdc73, active compounds read low 0.983 | S. cerevisiae deletion strains, locus YML016C, strain PPZ1, active compounds read low 1.02 | S. cerevisiae deletion strains, locus YML032C, strain rad52, active compounds read low 0.993 | S. cerevisiae deletion strains, locus YML120C, strain ndi1, active compounds read low 1.02 | S. cerevisiae deletion strains, locus YML124C, strain tub3, active compounds read low 0.974 | S. cerevisiae deletion strains, locus YMR058W, strain fet3, active compounds read low 1.02 | S. cerevisiae deletion strains, locus YMR078C, strain ctf18, active compounds read low 0.956 | S. cerevisiae deletion strains, locus YMR125W, strain sto1, active compounds read low 1.03 | S. cerevisiae deletion strains, locus YMR129W, active compounds read low 1.02 | S. cerevisiae deletion strains, locus YMR205C, strain PFK2, active compounds read low 1.02 | S. cerevisiae deletion strains, locus YMR223W, strain ubp8, active compounds read low 0.975 | S. cerevisiae deletion strains, locus YMR231W, strain pep5, active compounds read low 1.02 | S. cerevisiae deletion strains, locus YMR263W, strain SAP30, active compounds read low 1 and 0.986 | S. cerevisiae deletion strains, locus YMR307W, strain GAS1, active compounds read low 1.16 | S. cerevisiae deletion strains, locus YNL067W, strain RPL9B, active compounds read low 0.961 | S. cerevisiae deletion strains, locus YNL071W, strain lat1, active compounds read low 1.01 | S. cerevisiae deletion strains, locus YNL128W, strain TEP1, active compounds read low 0.971 | S. cerevisiae deletion strains, locus YNL153C, strain GIM3, active compounds read low 0.963 | S. cerevisiae deletion strains, locus YNL175C, strain NOP13, active compounds read low 0.973 | S. cerevisiae deletion strains, locus YNL183C, strain NPR1, active compounds read low 0.938 | S. cerevisiae deletion strains, locus YNL197C, strain WHI3, active compounds read low 0.991 | S. cerevisiae deletion strains, locus YNL209W, strain ssb2, active compounds read low 1.01 | S. cerevisiae deletion strains, locus YNL224C, strain SQS1, active compounds read low 0.991 | S. cerevisiae deletion strains, locus YNL233W, strain BNI4, active compounds read low 0.99 | S. cerevisiae deletion strains, locus YNL248C, strain rpa49, active compounds read low 1.03 | S. cerevisiae deletion strains, locus YNL250W, strain rad50, active compounds read low 0.969 | S. cerevisiae deletion strains, locus YNL271C, strain bni1, active compounds read low 0.979 | S. cerevisiae deletion strains, locus YNL298W, strain CLA4, active compounds read low 0.977 | S. cerevisiae deletion strains, locus YNL307C, strain MCK1, active compounds read low 0.982 | S. cerevisiae deletion strains, locus YNL322C, strain KRE1 (second series), active compounds read low 1.02 | S. cerevisiae deletion strains, locus YNL322C, strain KRE1, active compounds read low 0.989 | S. cerevisiae deletion strains, locus YNR049C, strain mso1, active compounds read low 1.02 | S. cerevisiae deletion strains, locus YNR052C, strain pop2, active compounds read low 0.97 | S. cerevisiae deletion strains, locus YOL012C, strain htz1 0.907 | S. cerevisiae deletion strains, locus YOL147C, strain pex11, active compounds read low 0.978 | S. cerevisiae deletion strains, locus YOR001W, strain rrp6, active compounds read low 1.03 | S. cerevisiae deletion strains, locus YOR061W, strain CKA2, active compounds read low 1 | S. cerevisiae deletion strains, locus YOR069W, strain VPS5, active compounds read low 1 | S. cerevisiae deletion strains, locus YOR070C, strain gyp1, active compounds read low 1.01 | S. cerevisiae deletion strains, locus YOR080W, strain dia2, active compounds read low 1.03 | S. cerevisiae deletion strains, locus YOR083W, strain WHI5 (second series), active compounds read low 1.01 | S. cerevisiae deletion strains, locus YOR083W, strain WHI5, active compounds read low 1.03 | S. cerevisiae deletion strains, locus YOR106W, strain vam3, active compounds read low 1.01 | S. cerevisiae deletion strains, locus YOR136W, strain idh2, active compounds read low 0.976 | S. cerevisiae deletion strains, locus YOR144C, strain elg1, active compounds read low 0.982 | S. cerevisiae deletion strains, locus YOR184W, strain ser1, active compounds read low 0.973 | S. cerevisiae deletion strains, locus YOR231W, strain MKK1, active compounds read low 1 | S. cerevisiae deletion strains, locus YOR265W, strain rbl2, active compounds read low 1.01 | S. cerevisiae deletion strains, locus YOR270C, strain vph1, active compounds read low 1.05 | S. cerevisiae deletion strains, locus YOR290C, strain snf2, active compounds read low 1.02 | S. cerevisiae deletion strains, locus YOR316C, strain cot1, active compounds read low 0.976 | S. cerevisiae deletion strains, locus YPL051W, strain arl3, active compounds read low 1.02 | S. cerevisiae deletion strains, locus YPL055C, strain LGE1, active compounds read low 0.997 and 0.999 | S. cerevisiae deletion strains, locus YPL078C, strain atp4, active compounds read low 1.01 | S. cerevisiae deletion strains, locus YPL106C, strain sse1, active compounds read low 1.04 | S. cerevisiae deletion strains, locus YPL240C, strain hsp82, active compounds read low 1.02 | S. cerevisiae deletion strains, locus YPL241C, strain CIN2, active compounds read low 1.01 | S. cerevisiae deletion strains, locus YPL256C, strain CLN2, active compounds read low 0.993 | S. cerevisiae deletion strains, locus YPR119W, strain clb2, active compounds read low 0.973 | S. cerevisiae deletion strains, locus YPR141C, strain kar3, active compounds read low 0.973 | S. cerevisiae deletion strains, locus YPR163C, strain tif3, active compounds read low 0.985 | S. cerevisiae deletion strains, locus YPR167C, strain met16, active compounds read low 0.975 | S. cerevisiae deletion strains, strain wtn01, active compounds read low 1.01 | S. cerevisiae strains, strain wild type, active compounds read low 1.01

Reference: PubChem BioAssay AID1159580 (chemical genetic matrix, 2015)
